60 sequences from the supplement of paper PMC11417369 can be followed below.

± gives the standard deviation of the averaged measurements. The full ranking holds about 25,000 sequences; the median of “ln(normalized median fluorescence intensity)” is about 8.6, and the highest 2% start at about 10. What follows is part of a selection rich in the highest values, with near analogues and random picks from the rest.

In this assay the test system is PfAP2-EXP AP2 domain (GST-tagged). Nature of the assay: gcPBM binding intensity (ln(normalized median fluorescence intensity)); higher = stronger DNA binding. In a few lines: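 An Agilent 4 × 180k array of primer-extended double-stranded 36-bp intergenic genomic probes, with negative controls, was incubated for 1 h with GST-tagged P. falciparum DNA-binding domains expressed in E. coli. Alexa488 anti-GST antibody detected bound protein, scanned at 488 nm. Binding intensity is the highest Masliner-normalised natural-log median intensity across replicate spots of either probe orientation.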
TCGAATATCTTATAGGTGCATCATAAATACATATGT: the “gcPBM binding intensity (ln)” value amounted to 8.69 ± 0.28. For the sequence “CATACACCCAGACACACACACATATATATATATATA [CACACA_site634]”, the “gcPBM binding intensity (ln)” value was determined as 10.1 ± 0.44. Consider “TAATATTATTTTTCAGTGCAATATAACCTTAGAATT [GTGCAC_site9417]”, for which the “gcPBM binding intensity (ln)” value turned out to be 8.38 ± 0.32. The value for “TTCTAATATTTTTGCACACTAAACAATAAATTTCCT [CACACA_site3944]” was 8.885 ± 0.078; that for “TTTTTTTTGTATTAATGTACATATAACTTTTTTTTT [XGTACX_site7903]” was 8.48 ± 0.47. The value for “GGTATACACAAGTATACACACATATATATATATATA [CACACA_site9063]” was 10.2 ± 0.22; that for “GTGTACAGACACAAAATATATACATATATATATATA [CACACA_negctrl_site1796]” was 9.87 ± 0.54. In the case of “AAATTGGTTCATCAATGTACATGTAAAATAAATCAA [XGTACX_site4795]”, the “gcPBM binding intensity (ln)” value is 8.88 ± 0.46. On to “ATATATATATATATATGTACACATATATTTCTTTTC [XGTACX_site3443]”, for which the “gcPBM binding intensity (ln)” value worked out at 10 ± 0.47. “ATAAATATATTTAAATGTACATAATATATATATATA [XGTACX_site5137]”: the “gcPBM binding intensity (ln)” value is 9.96 ± 0.18. The same measure for “TATTTTTTTTTTATATGTACATAATTTCAAATAAAT [XGTACX_site7747]”: 8.62 ± 0.48; for “TTTTTATAACATAAAAGTACATATTTTTAATTTAAT [XGTACX_site4394]”: 8.05 ± 0.4. “TTAAAACCAAAACACAGTACATATATATATATATAT [XGTACX_site5668]”: the “gcPBM binding intensity (ln)” value was 10.3 ± 0.23. As to “TAAATAAATAAAAAAACACACATATATATATATATA [CACACA_site4029]”, the “gcPBM binding intensity (ln)” value came out at 10.2 ± 0.32. For “TTACATATTATACGAAGTACGTACAAATACTTATAT [XGTACX_site8598]”, the “gcPBM binding intensity (ln)” value turned out to be 8.6 ± 0.26. Consider “TTTTGTTTAAAAAAAAAAAACAAAAAAAAGCAATTA [CACACA_negctrl_site314]”, for which the “gcPBM binding intensity (ln)” value is 8.32 ± 0.51. The same measure for “CATATAATAAATAATACACACATATTGTAAATATAT [CACACA_site5734]”: 8.43 ± 0.44; for “ATGAATATAATAAAGAAACACACGTATACATAATGA [CACACA_site1355]”: 8.8 ± 0.54. Turning to “AATAATATATTTAGGGGTACATAATAATATATTTTA [XGTACX_site8366]”, the “gcPBM binding intensity (ln)” value is 8.81 ± 0.6. Consider “CCTTTTTTGTTTTATGCACACCATATAACCAAGGCT [CACACA_site7893]”, for which the “gcPBM binding intensity (ln)” value is 8.98 ± 0.18. As to “GACCATGTTAACAAAGCATGCATCTCTATATGTTTA [TGCATGCA_site358]”, the “gcPBM binding intensity (ln)” value turned out to be 8.87 ± 0.49.

For “CACAAAAATGTAATCACACATATATATATATATATA [CACACA_site5818]”, the “gcPBM binding intensity (ln)” value was 10.1 ± 0.38. With “AAATTTCAATAATCTACACACATAAAAAAACAAAAG [CACACA_site1702]”, the “gcPBM binding intensity (ln)” value is 8.82 ± 0.52. Regarding “GTATATATGTATATATGTACATATATATAATATATT [XGTACX_site56]”, the “gcPBM binding intensity (ln)” value was determined as 8.5 ± 0.16. The value for “TACATTGTATACATATGTACACATATATATATATAT [XGTACX_site6174]” was 10.1 ± 0.4; that for “ATATATATATATATAGTGCAAATAAAAAATAGACAA [GTGCAC_site9796]” was 10.2 ± 0.3. With “TACCTATACAGACACACACACACACGCCCACAAAAA [CACACA_site6375]”, the “gcPBM binding intensity (ln)” value stood at 8.77 ± 0.35. For the sequence “TATAAAAGTGGACACACACACATATATATATATATA [CACACA_site4673]”, the “gcPBM binding intensity (ln)” value was determined as 10.2 ± 0.64. In the case of “ATGCAAATGTGCATCACACACACTAATGGGTATGTA [CACACA_site2893]”, the “gcPBM binding intensity (ln)” value stood at 8.39 ± 0.38. As to “AAATAAAAAGTAAAGCGTACAAATGATCAAATAATA [XGTACX_site7898]”, the “gcPBM binding intensity (ln)” value is 9.04 ± 0.53. Regarding “TATATATTATATATATGTACATATTGTTGTGTATAT [XGTACX_site767]”, the “gcPBM binding intensity (ln)” value was 8.63 ± 0.29.

As for “CATATATACGCATACACACACACACCCACACCCACA [CACACA_site1725]”, the “gcPBM binding intensity (ln)” value amounted to 8.79 ± 0.52. In the case of “ATTTATCTATAATATACACACATATAACAGACATAT [CACACA_site6469]”, the “gcPBM binding intensity (ln)” value is 8.52 ± 0.33.

“ATTATATTTCAATTATGTACATATAAAATGAATAAA [XGTACX_site4204]”: the “gcPBM binding intensity (ln)” value amounted to 8.43 ± 0.38. On to “TAATTGATTCTTCACCGTACTCACACATATATATAT [XGTACX_site6530]”, for which the “gcPBM binding intensity (ln)” value turned out to be 9.61 ± 0.14. On to “ATATTAATTCGTTTTGTACACACATAATGAATAATT [CACACA_site8701]”, for which the “gcPBM binding intensity (ln)” value came out at 8.43 ± 0.24. The same measure for “ATTCATAAAAAGAGGTGTACATTAATATAATATATA [XGTACX_site8283]”: 8.62 ± 0.35; for “TAAATTTGTGGGATTTCACACAGGTTTATTTACATT [CACACA_site5455]”: 8.13 ± 0.45; for “ATATAAGTACGGCATGCATGCACATTTTTTTATTCC [TGCATGCA_site101]”: 10.3 ± 0.23. Consider “ATTATTCGTTTTAAATGTACTCATATAAACGATAAA [XGTACX_site7866]”, for which the “gcPBM binding intensity (ln)” value was determined as 8.52 ± 0.3. For the sequence “TTATATTATTTTTATACATGCATTTCTATATATTTT [TGCATGCA_site164]”, the “gcPBM binding intensity (ln)” value stood at 9.2 ± 0.3. Take “TTTTTTTTTAAAACATAATAAAAAATAAAACAACCT [GTGCAC_negctrl_site92]”: the “gcPBM binding intensity (ln)” value worked out at 8.77 ± 0.28.

Take “AACCAAATTTCACCATGTACATATTGATAAATATAT [XGTACX_site1374]”: the “gcPBM binding intensity (ln)” value turned out to be 8.7 ± 0.34. For “TAAGTTTTGTTTTTTTGTACTCATTCATACTATCAT [XGTACX_site3638]”, the “gcPBM binding intensity (ln)” value was determined as 8.87 ± 0.49. For the sequence “ATAAAATAAAATTGGTGTACTTTTGATAAAATAAAA [XGTACX_site4264]”, the “gcPBM binding intensity (ln)” value was found to be 8.24 ± 0.28. On to “AAAACAGACAAACACACACACACATATATATATATA [CACACA_site3393]”, for which the “gcPBM binding intensity (ln)” value turned out to be 10.1 ± 0.49. “AAAATTATATTTTATAGAAATTTAAATAAATATATA [GTGCAC_negctrl_site199]”: the “gcPBM binding intensity (ln)” value was found to be 8.01 ± 0.38. As to “AAAGGAAAAGTTGACTGTACATAAGTAAAAAATAAT [XGTACX_site788]”, the “gcPBM binding intensity (ln)” value came out at 9.15 ± 0.42. The same measure for “TACTTTCAAAAGATCACACATATATATATATATATA [CACACA_site5630]”: 10.39 ± 0.085. The value for “GTTATTAAATAATTCACACACATATATAAATAAATA [CACACA_site7129]” was 8.31 ± 0.48.

Take “GCACAACATATATTATCACACACATATATATATATA [CACACA_site8619]”: the “gcPBM binding intensity (ln)” value is 10.3 ± 0.18. For the sequence “GTATAAAAGTTATATACACACAACAGAATTACATAT [CACACA_site6212]”, the “gcPBM binding intensity (ln)” value is 8.68 ± 0.49. As for “ATATATATATATATATGTACACATTAATGTTTTTTT [XGTACX_site167]”, the “gcPBM binding intensity (ln)” value was 10.4 ± 0.24. As for “AAAAAAAAAAAAAAAAGGGGGGGAGGGATTGAAAAA [CACACA_negctrl_site193]”, the “gcPBM binding intensity (ln)” value was determined as 10.22 ± 0.042. For “TGAATATTTCTATATACACACATATATATATATATA [CACACA_site3451]”, the “gcPBM binding intensity (ln)” value was found to be 10.3 ± 0.12. Take “GTTTGGTGGTGTTTTGGTACGTACGGGGGGGTATGT [XGTACX_site1983]”: the “gcPBM binding intensity (ln)” value came to 10.6 ± 0.19. For “TGAATACTTATGTTCGCACACATGCAAATTAAAAAA [CACACA_site4048]”, the “gcPBM binding intensity (ln)” value was 8.62 ± 0.22.

As for “AGTTTATAGTGATATTGTACATATATATATATATAT [XGTACX_site572]”, the “gcPBM binding intensity (ln)” value stood at 10.2 ± 0.66.

For “TAGAAATATATTTATTGTACATTGTATATATTATAT [XGTACX_site7584]”, the “gcPBM binding intensity (ln)” value is 8.35 ± 0.48. “CATATGATATTATTTTGTACTTATTACAAATATGAA [XGTACX_site7929]”: the “gcPBM binding intensity (ln)” value is 8.4 ± 0.42.
